Records with an inconclusive call do not appear. Active and inactive are the calls of the source. Unless noted, the call rests on the fitted dose curve; in most records, active means well fitted curve in the direction sought with a large enough effect in the repeat runs; inconclusive means weak or mixed curves; inactive means no such curve, though single readings can be large; an effect the other way counts as inactive or inconclusive.
Key:
[1] = qHTS assay for small molecule agonists of the p53 signaling pathway (AID 651631; calls by dose curve; further: nearly all actives have a fitted effect of over 15% in size)
In short: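 HCT-116 p53RE-bla reporter line, 16 h compound treatment at 37 °C, then fluorescence after 2 h with B/G FRET substrate.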

[2] = qHTS assay for small molecules that induce genotoxicity in human embryonic kidney cells expressing luciferase-tagged ATAD5 (AID 651632); further: nearly all actives have a fitted effect of over 15% in size
In short: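 Cells were seeded at 2,000 per well, dosed with compound, and incubated 16 hr at 37C in 5% CO2. Luciferase activity was then quantified after a 30 min room-temperature incubation with Amplite.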

[3] = qHTS assay for small molecule agonists of the p53 signaling pathway - cell viability (AID 651633; calls by dose curve;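 further: p53RE-bla HCT reporter cells with a stable beta-lactamase p53 reporter; series mostly up to about 83 µM; nearly all actives have a fitted effect of over 30% in size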)
In short: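 p53RE-bla cells, seeded at 4,000 per well and rested 5 h at 37 C/5% CO2, received compounds in DMSO for 16 h at 37 C. CellTiter-Glo was then added, and luminescence was read after 30 min at room temperature to gauge cytotoxicity.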

[4] = qHTS assay for small molecules that induce genotoxicity in human embryonic kidney cells expressing luciferase-tagged ATAD5 - cell viability (AID 651634; calls by dose curve; further: nearly all actives have a fitted effect of over 25% in size)
In short: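 Cells (HEK293T, luciferase-tagged ATAD5) are seeded at 2,000 per well, dosed with compound or DMSO vehicle, and incubated 15.5 hr at 37C and 5% CO2. CellTiter-Fluor is added for 30 min before fluorescence is measured.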

[5] = qHTS assay for small molecule disruptors of the mitochondrial membrane potential - cell viability (AID 720634; calls by dose curve;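 further: human HepG2 liver cancer cells; series mostly up to about 83 µM; nearly all actives have a fitted effect of over 20% in size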)
In short: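 Cytotoxicity was measured by ATP quantitation in HepG2 wells that had first been treated with compound for 1 hr and stained with m-MPI dye; CellTiter-Glo incubation was 30 min at room temperature.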

[6] = qHTS assay for small molecule disruptors of the mitochondrial membrane potential (AID 720635)
In short: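 HepG2 cells (2,000/well) attached overnight at 37C, then took compound for 1 hr at 37C, 5% CO2. Mito-MPS dye was added for 30 min; fluorescence was read at 490/535 nm (monomers) and 540/590 nm (aggregates).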

[7] = qHTS assay to test for compound auto fluorescence at 590 nm (red) in HepG2 cells (AID 720674)
In short: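 Intrinsic compound fluorescence in the red window (Ex/Em 540/590 nm) is measured in attached HepG2 cells exposed for 1 hr, DMSO vehicle as baseline, benchmarked to Rose Bengal sodium.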

[8] = qHTS assay to test for compound auto fluorescence at 535 nm (green) in HepG2 cells (AID 720675)
[9] = qHTS assay to test for compound auto fluorescence at 460 nm (blue) in HEK293 cells (AID 720678)
In short: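 Blue-channel (Ex/Em 405/460 nm) intensity measured in HEK293 cultures after overnight compound exposure at 37C; signal expressed relative to triamterene. Cells plated 2,000 per well in 10% dialyzed FBS medium and allowed 4-5 hr to attach.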

[10] = qHTS assay to test for compound auto fluorescence at 535 nm (green) in HEK293 cells (AID 720680)
[11] = qHTS assay to test for compound auto fluorescence at 460 nm (blue) in HEK293 cell free culture (AID 720681)
In short: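 Test compounds were pinned into cell-free culture medium (DMEM with 10% FBS) and fluorescence was read directly at Ex/Em 405/460 nm. Signals were expressed as fluorescence equivalents of triamterene, with DMSO vehicle as control.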

[12] = qHTS assay to test for compound auto fluorescence at 535 nm (green) in HEK293 cell free culture (AID 720682)
In short: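 Steps: dispense DMEM/10% FBS into empty wells; pin in compound or DMSO; measure fluorescence at 485/535 nm. Values are fluorescein equivalents.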

[13] = qHTS assay to test for compound auto fluorescence at 590 nm (red) in HEK293 cell free culture (AID 720683)
In short: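 Tox21 10K library compounds were pinned into cell-free DMEM with 10% FBS and fluorescence was read at excitation 540 nm. Activity is expressed as Rose Bengal sodium equivalency.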

[14] = qHTS assay to test for compound auto fluorescence at 590 nm (red) in HepG2 cell free culture (AID 720684)
In short: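 Readout: intrinsic compound fluorescence at 590 nm emission after 540 nm excitation, scaled to Rose Bengal sodium. Matrix was cell-free MEM with 10% FBS; DMSO vehicle wells served as control.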

[15] = qHTS assay to test for compound auto fluorescence at 460 nm (blue) in HepG2 cell free culture (AID 720685)
In short: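 Cell-free plates of MEM plus 10% FBS received 23 nL compound or DMSO vehicle; blue-channel (405/460 nm) intensity scored against triamterene as reference fluorophore.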

[16] = qHTS assay to test for compound auto fluorescence at 535 nm (green) in HepG2 cell free culture (AID 720686)
[17] = qHTS assay to test for compound auto fluorescence at 460 nm (blue) in HepG2 cells (AID 720687)
In short: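 Cells (2,000/well in MEM with 10% FBS) attached overnight at 37 C, then were exposed to compound or DMSO for 1 hr at 37 C, 5% CO2. Fluorescence read at Ex/Em 405/460 nm, expressed as triamterene-equivalent signal.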

[18] = biological target: Glucocorticoid receptor (Homo sapiens) (UniProt P04150); test: qHTS assay to identify small molecule agonists of the glucocorticoid receptor (GR) signaling pathway (AID 720691; active means well fitted activation curve with a large enough effect in the signal ratio in the repeat runs, not every such curve was filed as active; the % refers to the signal ratio)
In short: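 Steps: seed GR-bla HeLa cells, incubate 4 h at 37 C/5% CO2; pin-transfer DMSO-dissolved compounds; incubate 18 h at 37 C; add LiveBLAzer B/G FRET substrate; after 2 h at room temperature, measure fluorescence.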

[19] = biological target: Glucocorticoid receptor (Homo sapiens) (UniProt P04150); test: qHTS assay to identify small molecule antagonists of the glucocorticoid receptor (GR) signaling pathway (AID 720692; active means well fitted inhibition curve with a large enough effect in the signal ratio in the repeat runs, not every such curve was filed as active; the % refers to the signal ratio)
In short: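 Antagonism was scored as loss of dexamethasone-driven (5 nM final) reporter signal in HeLa cells bearing a glucocorticoid response element–beta-lactamase construct, after 18 h compound exposure at 37 C and 2 h FRET substrate loading.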

[20] = qHTS assay to test for compound auto fluorescence at 590 nm (red) in HEK293 cells (AID 720679)
In short: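 Red-channel autofluorescence (Ex/Em 540/590 nm; Rose Bengal sodium reference) was measured after overnight 37C, 5% CO2 exposure of attached HEK293 cells, 2,000 per well in medium with 10% dialyzed FBS.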
On the % scale 0 is the no-effect control and ±100 the full control effect.

Glucocorticoid receptor (Homo sapiens), sequence (P04150 whole entry, looked up): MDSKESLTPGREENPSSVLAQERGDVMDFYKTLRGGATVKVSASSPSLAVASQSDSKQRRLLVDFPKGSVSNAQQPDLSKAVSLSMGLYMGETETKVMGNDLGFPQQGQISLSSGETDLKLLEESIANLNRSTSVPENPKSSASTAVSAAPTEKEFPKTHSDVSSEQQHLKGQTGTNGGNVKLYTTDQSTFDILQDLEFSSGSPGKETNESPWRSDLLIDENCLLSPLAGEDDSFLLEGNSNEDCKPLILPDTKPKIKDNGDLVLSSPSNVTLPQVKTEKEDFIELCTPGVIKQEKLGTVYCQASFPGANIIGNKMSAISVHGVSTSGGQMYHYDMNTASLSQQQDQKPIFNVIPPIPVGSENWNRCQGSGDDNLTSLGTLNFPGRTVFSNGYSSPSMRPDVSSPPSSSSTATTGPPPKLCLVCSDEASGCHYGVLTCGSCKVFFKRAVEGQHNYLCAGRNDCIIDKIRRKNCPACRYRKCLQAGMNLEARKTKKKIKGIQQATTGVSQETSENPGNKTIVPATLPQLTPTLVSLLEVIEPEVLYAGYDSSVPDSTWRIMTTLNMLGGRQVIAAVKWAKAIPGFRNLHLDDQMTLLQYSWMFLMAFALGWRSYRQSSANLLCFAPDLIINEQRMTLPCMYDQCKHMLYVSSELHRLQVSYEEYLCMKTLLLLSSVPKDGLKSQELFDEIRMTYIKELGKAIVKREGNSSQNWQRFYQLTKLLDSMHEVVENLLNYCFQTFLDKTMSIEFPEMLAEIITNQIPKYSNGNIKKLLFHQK

CCCN1C[C@H](CSC)C[C@@H]2c3cccc4[nH]cc(c34)C[C@H]21
inactive: outcome [1] | Potency [2] | outcome [3] | Potency [4] | outcome [5] | Potency [6] | outcome [7] | outcome [8] | outcome [9] | outcome [10] | outcome [11] | outcome [12] | outcome [13] | outcome [14] | outcome [15] | outcome [16] | outcome [17] | Potency [18] | outcome [19]

COc1cc(NS(=O)(=O)c2ccc(N)cc2)nc(OC)n1
inactive: outcome [1] | Potency [2] | outcome [3] | Potency [4] | outcome [5] | Potency [6] | fluorescence, relative to Rose Bengal [7] -0.297% [at 18.6 µM] | fluorescence, % of fluorescein control [8] -0.149% [at 18.6 µM] | fluorescence, % of triamterene [9] 0.216% [at 18.6 µM] | fluorescence, % of fluorescent control [20] -0.0598% [at 18.6 µM] | fluorescence, % of fluorescein [10] 0.0037% [at 18.6 µM] | fluorescence, % of fluorescent control [11] 0.0589% [at 18.6 µM] | activity change [12] -0.0247% [at 18.6 µM] | fluorescence, % of fluorescent control [13] 0.0115% [at 18.6 µM] | fluorescence, % of Rose Bengal [14] 0.441% [at 18.6 µM] | fluorescence, % of fluorescent control [15] -0.0655% [at 18.6 µM] | fluorescence, % of fluorescein control [16] -0.0376% [at 18.6 µM] | fluorescence, % of fluorescent control [17] 0.0701% [at 18.6 µM] | Potency [18] | outcome [19]

CC(C(=O)O)c1ccc2c(c1)CC(=O)c1ccccc1S2 (configuration not stated)
inactive: outcome [1] | Potency [2] | outcome [3] | Potency [4] | outcome [5] | Potency [6] | outcome [7] | outcome [8] | outcome [9] | outcome [20] | outcome [10] | outcome [11] | outcome [12] | outcome [13] | outcome [14] | outcome [15] | outcome [16] | outcome [17] | outcome [19]

Cc1nc2n(c(=O)c1CCN1CCC(c3noc4cc(F)ccc34)CC1)CCC[C@H]2O
inactive: outcome [1] | Potency [2] | outcome [3] | Potency [4] | outcome [5] | Potency [6] | outcome [7] | outcome [8] | outcome [9] | outcome [20] | outcome [10] | outcome [11] | outcome [12] | outcome [13] | outcome [14] | outcome [15] | outcome [16] | outcome [17] | Potency [18] | outcome [19]

CCCCNc1ccc(C(=O)OCCN(C)C)cc1
inactive: outcome [1] | Potency [2] | outcome [3] | Potency [4] | outcome [5] | Potency [6] | fluorescence, relative to Rose Bengal [7] -0.178% [at 18.6 µM] | fluorescence, % of fluorescein control [8] -0.0004% [at 18.6 µM] | fluorescence, % of triamterene [9] 0.259% [at 18.6 µM] | fluorescence, % of fluorescent control [20] 0.151% [at 18.6 µM] | fluorescence, % of fluorescein [10] -0.108% [at 18.6 µM] | fluorescence, % of fluorescent control [11] 0.0181% [at 18.6 µM] | activity change [12] -0.0203% [at 18.6 µM] | fluorescence, % of fluorescent control [13] -0.282% [at 18.6 µM] | fluorescence, % of Rose Bengal [14] 0.315% [at 18.6 µM] | fluorescence, % of fluorescent control [15] 0.0923% [at 18.6 µM] | fluorescence, % of fluorescein control [16] -0.0132% [at 18.6 µM] | fluorescence, % of fluorescent control [17] 0.0537% [at 18.6 µM] | Potency [18] | outcome [19]

Cc1cccc(C)c1NC(=O)c1ccccc1C(=O)O
inactive: outcome [1] | Potency [2] | outcome [3] | Potency [4] | outcome [5] | Potency [6] | outcome [7] | outcome [8] | outcome [9] | outcome [20] | outcome [10] | outcome [11] | outcome [13] | outcome [14] | outcome [15] | outcome [16] | outcome [17] | Potency [18] | outcome [19]

Reference: PubChem BioAssay (Tox21)
